Screening data (PubChem BioAssay)
DT40 TDP1 CPT – growth inhibition of DT40 Tdp1-/-;hTDP1 cells with camptothecin (screen for TDP1 inhibitors) | chicken DT40 Tdp1-/-;hTDP1 cells + 20 nM CPT, ATP luminescence, 48 h | Potency, µM (highest dose often 46.2 µM), usual class: inhibitors | hit rate 12% among 420,000 | AID 686979; further: nearly all actives have a fitted effect of over 55% in size
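Cell growth measured by CellTiter-Glo luminescence after a minimum 48 h, 37 C compound exposure with 20 nM CPT in Tdp1-knockout DT40 cells stably expressing hTDP1, seeded 400/well; qHTS titration format.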
TDP1 cell noCPT – qHTS for Inhibitors of human tyrosyl-DNA phosphodiesterase 1 (TDP1): qHTS in cells in absence of CPT. DT40 Tdp1-/- hTDP1 cells, no CPT, ATP luminescence, 48 h. Potency, µM (doses to about 46.2 µM), most hits filed as inhibitors. hit rate 15% among 420,000. AID 686978, 2013; further: nearly all actives have a fitted effect of over 55% in size
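No-CPT arm: Tdp1-/-;hTDP1 DT40 cells (400/well) plus compounds, incubated ≥48 hr at 37 °C. Readout CellTiter-Glo luminescence.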
TGFb inhibitor – inhibitors of TGF-b signaling. hit rate 1.2% among 410,000. HepG2 CAGA-GFP TGF-b/SMAD3 reporter, GFP fluorescence, 18 h; TGF-beta stimulated, 500 pg/mL final. Potency, µM (highest dose often 46.1 µM), actives largely listed as inhibitors; further: nearly all actives have a fitted effect of over 65% in size
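Read-out: total well GFP (ex488/em500-530) summed from mean per-cell fluorescence. Cells: HEPG2 CAGA-GFP, 1% FBS DMEM, 18 h at 37 degrees C with 500 pg/mL final TGF-beta. Unstimulated wells served as the full-inhibition control; stimulated DMSO wells = 0%.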
HepG2 viability – HepG2 cytotoxicity, counter-screen for TGF-b inhibitors; AID 588856; HepG2 CAGA-GFP viability, ATP luminescence, 18 h; hit rate 0.76% among 410,000; Potency, µM (highest dose often 46.1 µM), most hits filed as cytotoxic
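CellTiter-Glo luminescence gave cytotoxicity after 18 hours at 37 degrees C. The cells were HepG2 CAGA-GFP in 1% FBS DMEM, stimulated with 500 pg/mL TGF-beta after compound addition. %Activity was normalised to no-cell wells (complete cell-killing) and DMSO (no toxicity), and curves were fitted and classified.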
IL-1B inflam inh – inhibitors of inflammasome signaling (IL-1 beta secretion) | activity change, % at 57.5 µM | hit rate 4.7% among 360,000 | THP-1 LPS/ATP IL-1B secretion, AlphaLISA, 16 h; active compounds read low | AID 743279; in the data active means activity change below about -50%; inconclusive means mostly about -30% to -49%
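Secreted IL-1B measured by AlphaLISA bead assay after 16 h compound exposure of THP-1 cells; compounds (final up to 57.5 uM) added 1 h before LPS (250 ng/mL) and ATP (1.25 mM) stimulation; lower signal means less secretion.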
TDP1 inh – blocks human tyrosyl-DNA phosphodiesterase 1; Q9NUW8; recombinant TDP1, AlphaScreen DNA substrate cleavage; Potency, µM (titrated, usually from 130 µM), most hits filed as inhibitors; hit rate 0.28% among 350,000; AID 485290; further: nearly all actives have a fitted effect of over 40% in size
Target sequence (Q9NUW8 whole entry, looked up): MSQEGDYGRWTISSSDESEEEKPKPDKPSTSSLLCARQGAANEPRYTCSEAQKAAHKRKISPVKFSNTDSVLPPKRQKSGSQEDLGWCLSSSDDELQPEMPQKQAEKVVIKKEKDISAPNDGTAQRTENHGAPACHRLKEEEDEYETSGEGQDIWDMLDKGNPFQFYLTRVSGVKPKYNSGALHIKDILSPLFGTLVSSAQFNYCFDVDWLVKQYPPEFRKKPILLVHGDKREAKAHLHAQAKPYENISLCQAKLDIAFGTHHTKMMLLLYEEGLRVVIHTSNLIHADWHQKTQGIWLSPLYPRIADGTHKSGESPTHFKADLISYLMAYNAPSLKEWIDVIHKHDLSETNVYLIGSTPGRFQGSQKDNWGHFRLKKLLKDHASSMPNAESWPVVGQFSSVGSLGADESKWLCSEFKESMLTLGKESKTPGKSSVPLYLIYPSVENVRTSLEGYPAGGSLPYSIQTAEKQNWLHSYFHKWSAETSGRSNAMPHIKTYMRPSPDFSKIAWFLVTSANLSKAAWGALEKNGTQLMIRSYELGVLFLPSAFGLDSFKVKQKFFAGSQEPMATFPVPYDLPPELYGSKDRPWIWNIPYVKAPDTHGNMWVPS
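Steps: enzyme plus compound, 15 min RT; add biotin/phosphotyrosine-FITC oligonucleotide (15 nM final), react 5 min; add donor/acceptor beads (10 ug/ml final), 10 min; read AlphaScreen. Tdp1 at 1 nM final.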
Large screens that a line does not name were inactive. The list is not random: actives were taken first. Their share in the collection is about 18%. Unless noted, the call rests on the fitted dose curve; in most records, active means well fitted curve in the direction sought with a large enough effect; inconclusive means small, poorly fitted or top-dose-only effect, or another doubt; inactive means no such curve, though single readings can be large; an effect the other way counts as inactive or inconclusive.

Cc1ccc(C(=O)Nc2nc(-c3nnn(-c4cccc(Cl)c4C)c3C)ns2)cc1C	DT40 TDP1 CPT 26µM, TDP1 cell noCPT 18µM, TGFb inhibitor inconclusive (no result: IL-1B inflam inh)
Cc1ccc(S(=O)(=O)CC(=O)N2CCCCCC2)cc1	none
COc1ccc2c(c1OC)C(Cc1ccccc1)N1CCc3cc4c(cc3C1=C2)OCO4 (configuration not stated)	DT40 TDP1 CPT 3µM, TDP1 cell noCPT 3.8µM (no result: TGFb inhibitor, HepG2 viability, IL-1B inflam inh)
Cc1ccccc1CS(=O)(=O)c1nnc([C@H](Cc2ccccc2)NC(=O)OC(C)(C)C)o1	DT40 TDP1 CPT 0.65µM, TDP1 cell noCPT 2.1µM, TGFb inhibitor inconclusive, IL-1B inflam inh inconclusive
CCCS(=O)(=O)N1CCCC(C(=O)N2CCC(Cc3ccccc3)CC2)C1 (configuration not stated)	DT40 TDP1 CPT inconclusive, TDP1 cell noCPT 14.6µM
Nc1ccc(C(=O)Nc2ccc3nc(-c4ccncc4)[nH]c3c2)cc1	DT40 TDP1 CPT inconclusive, TDP1 cell noCPT inconclusive
Cc1cc(N2CCN(C)CC2)n2cc(-c3ccc(F)cc3)nc2n1	TDP1 cell noCPT inconclusive
CNc1nn(-c2cccc(Cl)c2)nc1N	DT40 TDP1 CPT inconclusive, TDP1 cell noCPT 2.1µM
COc1ccc(NC2CCCN(C(=O)CCc3cn[nH]c3)C2)cc1 (configuration not stated)	none
COc1ccc(CN2C(=O)CCC2(C)c2nnnn2-c2ccc3c(c2)OCCO3)cc1 (configuration not stated)	none (no result: TGFb inhibitor, HepG2 viability, TDP1 inh)
CCCc1ccc(-c2cc(C(=O)N/N=C/c3ccc([N+](=O)[O-])o3)c3ccccc3n2)cc1	DT40 TDP1 CPT 16µM, TDP1 cell noCPT 8.2µM
Cc1ccc(Oc2ccc(C(F)(F)F)cc2[N+](=O)[O-])c([N+](=O)[O-])n1	HepG2 viability 22.4µM, IL-1B inflam inh inconclusive (no result: TDP1 inh)
OCc1nc2ccccc2n1CC(O)Cn1ccc2ccccc21 (configuration not stated)	DT40 TDP1 CPT 16.4µM, TDP1 cell noCPT 13µM
O=C(O)c1ccc(/C=C(\c2nc3ccccc3[nH]2)c2nc3ccccc3s2)cc1	DT40 TDP1 CPT inconclusive, TGFb inhibitor inconclusive, IL-1B inflam inh -70.3 (no result: TDP1 inh)
N#Cc1ccc(NC(=O)C2Cc3ccccc3CN2S(=O)(=O)c2ccc(F)cc2)cc1 (configuration not stated)	DT40 TDP1 CPT inconclusive, TDP1 cell noCPT inconclusive (no result: TGFb inhibitor, IL-1B inflam inh)
Cc1cn2c(=O)c3ccccc3nc2n2c(=O)c3ccccc3nc12	none (no result: TGFb inhibitor, HepG2 viability, IL-1B inflam inh)
CC(C)=CCC/C(C)=C/CNC(=O)C[C@H]1C[C@H](C(=O)N2CCOCC2)[C@@]2(C)c3[nH]c4cc(-c5ccco5)ccc4c3CCN2C1=O	DT40 TDP1 CPT 21µM, TDP1 cell noCPT 13µM, TGFb inhibitor 13µM, IL-1B inflam inh inconclusive
Cc1ccc(S(=O)(=O)c2nc(-c3ccc(F)cc3)oc2SCC(=O)c2ccccc2)cc1	DT40 TDP1 CPT inconclusive, TDP1 cell noCPT inconclusive (no result: IL-1B inflam inh)
O=C(Nc1ccccc1Cl)c1ccccc1Oc1ccc(C(F)(F)F)cc1[N+](=O)[O-]	DT40 TDP1 CPT 23.1µM, TDP1 cell noCPT 18.4µM
O=C(c1ccccc1O)N(Cc1ccco1)Cc1cccs1	none (no result: DT40 TDP1 CPT, TDP1 cell noCPT, TGFb inhibitor, HepG2 viability, IL-1B inflam inh)
O=C(Nc1ccc2nc(-c3cccs3)[nH]c2c1)c1cccs1	DT40 TDP1 CPT inconclusive, TDP1 cell noCPT 23µM
CCCN1C/C(=C/c2cccc([N+](=O)[O-])c2)C(=O)/C(=C/c2cccc([N+](=O)[O-])c2)C1	DT40 TDP1 CPT 1µM, TDP1 cell noCPT 0.65µM, IL-1B inflam inh -94
